PubChem BioAssay
Active and inactive are the calls of the source.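 Rule for the calls, unless noted: active = mean z-score across replicates of 1.96 or higher in either the MELAS or the Rieske mutant cell line; inactive = the rest.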

Columns and labels:
[1] = viability loss with induced miR-34 in A549 – imaging, A549 dox-inducible miR-34, nuclei and caspase counts, primary screen (AID 1347080;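 active = compounds whose cell count with miR-34 switched on is under 0.7 times the count with it off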); conditions: A549 miR-34 inducible, Hoechst nuclei count, 48 h
[2] = MELAS cybrid and Rieske KO viability enhancers – cell-based, MELAS cybrids, Rieske KO mouse fibroblasts, CellTiter-Glo, primary screen (AID 1508586); conditions: low glucose;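 note: z relative to plate mean and SD of compound and empty wells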
[3] = stronger effect = lower value, cell number ratio, induced over uninduced
[4] = measured here: relative caspase fold change +Dox/-Dox
[5] = measured here: total cells with miR-34 induction, stronger effect = lower value
[6] = measured here: total cells without miR-34 induction
[7] = MELAS cybrid survival, CellTiter-Glo 48 h, stronger effect = higher value
[8] = Rieske KO mouse fibroblast survival, CellTiter-Glo 72 h
Note: test concentration not given here.

| Structure (SMILES) | fold change [1, 3] | fold change [1, 4] | cell count [1, 5] | cell count [1, 6] | z-score [2, 7] | z-score [2, 8] |
| --- | --- | --- | --- | --- | --- | --- |
| Cc1c(C(=O)Nc2ccc(N3CCC(N4CCOCC4)CC3)c(C#N)c2)cnn1-c1ccc(Cl)cc1 | 0.979 (inactive) | 0.399 | 1870 | 1910 | -0.464 (inactive) | -0.322 |
| CC(C)CN(CC(O)C(Cc1ccccc1)NC(=O)OC1CCOC1)S(=O)(=O)c1ccc(N)cc1 (centres undefined) | 0.88 (inactive) | 0.898 | 7780 | 8840 | -0.312 (inactive) | 0.463 |
| COc1ccc(CC2c3cc(OC)c(OC)cc3CC[N@+]2(C)CCC(=O)OCCCCCOC(=O)CC[N@@+]2(C)CCc3cc(OC)c(OC)cc3C2Cc2ccc(OC)c(OC)c2)cc1OC (some centres undefined) | 0.844 (inactive) | 1.36 | 7940 | 9400 | -0.391 (inactive) | 0.533 |
| CN1CCc2nc(C(=O)NC3CC(C(=O)N(C)C)CCC3NC(=O)C(=O)Nc3ccc(Cl)cn3)sc2C1 (centres undefined) | 0.965 (inactive) | 0.478 | 8860 | 9180 | -0.402 (inactive) | -0.373 |
| CC(O)=C(C#N)C(=O)Nc1ccc(C(F)(F)F)cc1 | 0.904 (inactive) | 1.22 | 7860 | 8690 | -0.297 (inactive) | -0.28 |
| CCOc1cc2ncc(C#N)c(Nc3ccc(F)c(Cl)c3)c2cc1NC(=O)C=CCN(C)C | 0.915 (inactive) | 1.02 | 681 | 744 | 1.18 (inactive) | 0.656 |
| CC(C)Oc1ccc(C(=O)NC(CNC(=O)CN(C)C)Cc2ccc(-c3cn4cccc(C(C)O)c4n3)cc2)cc1Cl (centres undefined) | 1 (inactive) | 0.389 | 1600 | 1590 | 1.36 (inactive) | -2.78 |
| CCOc1cc(C(CS(C)(=O)=O)N2C(=O)c3cccc(NC(C)=O)c3C2=O)ccc1OC (centres undefined) | 0.919 (inactive) | 0.498 | 8660 | 9420 | -0.371 (inactive) | -0.546 |
| OCc1ccc(OC2OC(CO)C(O)C(O)C2O)cc1 (centres undefined) | 0.984 (inactive) | 0.233 | 8280 | 8420 | -0.247 (inactive) | -0.122 |
| CC1O[C@@H](OC2C(Oc3cc(O)c(C(=O)CCc4ccc(O)cc4)c(O)c3)OC(CO)C(O)C2O)C(O)C(O)C1O (some centres undefined) | 0.973 (inactive) | 0.587 | 8080 | 8300 | -0.155 (inactive) | -0.191 |
| C#C[C@@]1(OC(C)=O)CC[C@H]2[C@@H]3CCC4=CC(OC(C)=O)CC[C@@H]4[C@@H]3CC[C@@]21C (some centres undefined) | 0.978 (inactive) | 0.478 | 8080 | 8260 | -0.279 (inactive) | -0.148 |
| CCN(CC)C(=O)C(C#N)=Cc1cc(O)c(O)c([N+](=O)[O-])c1 | 1.2 (inactive) | 1.41 | 8600 | 7190 | -0.263 (inactive) | -0.169 |
| NC1CCCN(c2c(C=C3SC(=O)NC3=O)cccc2-c2ccccc2)C1 (centres undefined) | 0.91 (inactive) | 0.316 | 8290 | 9110 | -0.282 (inactive) | 0.224 |
| CC1(C)S[C@@H]2C(NC(=O)Cc3ccccc3)C(=O)N2C1C(=O)O (some centres undefined) | 0.875 (inactive) | 0.906 | 7910 | 9040 | 0.0178 (inactive) | -0.226 |
| CCCCC(=O)OC1CC[C@H]2[C@@H]3CCc4cc(O)ccc4[C@@H]3CC[C@]12C (some centres undefined) | 0.855 (inactive) | 0.887 | 7760 | 9080 | -0.195 (inactive) | -0.141 |
| Cc1[nH]c(C=C2C(=O)Nc3ccc(S(=O)(=O)Cc4c(Cl)cccc4Cl)cc32)c(C)c1C(=O)N1CCCC1CN1CCCC1 (centres undefined) | 0.833 (inactive) | 1.46 | 4270 | 5130 | -0.699 (inactive) | 0.101 |
| C=C[C@@]1(C)CC(=O)[C@@]2(O)[C@@]3(C)C(O)CCC(C)(C)[C@@H]3C(O)C(OC(C)=O)[C@@]2(C)O1 (some centres undefined) | 0.968 (inactive) | 1.19 | 8540 | 8820 | 0.411 (inactive) | -0.394 |

| Structure (SMILES) | fold change [1, 3] | fold change [1, 4] | cell count [1, 5] | cell count [1, 6] | z-score [2, 7] | z-score [2, 8] |
| --- | --- | --- | --- | --- | --- | --- |
| Cc1nc(C#Cc2ccnc(Cl)c2)c(C)n1-c1ccc(OC(F)(F)F)cc1 | 1.01 (inactive) | 0.784 | 6890 | 6830 | -0.149 (inactive) | 0.0252 |
| CC(C)(F)CC(NC(c1ccc(-c2ccc(S(C)(=O)=O)cc2)cc1)C(F)(F)F)C(=O)NC1(C#N)CC1 (centres undefined) | 0.826 (inactive) | 0.999 | 7020 | 8500 | -0.379 (inactive) | -0.123 |
| CC(=O)C1=C(O)C=C2Oc3c(C(C)=O)c(O)c(C)c(O)c3[C@]2(C)C1=O | 0.866 (inactive) | 1.11 | 5890 | 6800 | -0.25 (inactive) | 0.769 |
| Cc1c(O)cccc1C(=O)NC(CSc1ccccc1)C(O)CN1C[C@H]2CCCC[C@H]2CC1C(=O)NC(C)(C)C (some centres undefined) | 0.999 (inactive) | 0.485 | 7710 | 7710 | -0.177 (inactive) | -0.0438 |
| CC1(C)SC2C(NC(=O)C(C(=O)O)c3ccsc3)C(=O)N2C1C(=O)O (centres undefined) | 0.763 (inactive) | 0.814 | 7330 | 9600 | -0.203 (inactive) | -0.146 |
| NC1=N[C@@]2(c3cc(NC(=O)c4ccc(F)cn4)ccc3F)COC[C@@H]2CS1 | 0.902 (inactive) | 1.51 | 8500 | 9420 | -0.211 (inactive) | 0.113 |
| COC1C=CO[C@@]2(C)Oc3c(C)c(O)c4c(O)c(c(C=NN5CCN(C)CC5)c(O)c4c3C2=O)NC(=O)C(C)=CC=CC(C)C(O)C(C)C(O)C(C)C(OC(C)=O)C1C (some centres undefined) | 0.973 (inactive) | 0.46 | 7970 | 8200 | -0.298 (inactive) | 0.515 |
| CC1(C)CCC(c2ccc(Cl)cc2)=C(CN2CCN(c3ccc(C(=O)NS(=O)(=O)c4ccc(NC(CCN5CCOCC5)CSc5ccccc5)c(S(=O)(=O)C(F)(F)F)c4)cc3)CC2)C1 (centres undefined) | 1.03 (inactive) | 0.848 | 4260 | 4140 | 0.179 (inactive) | -2.71 |
| OC(CNCC(O)[C@H]1CCc2cc(F)ccc2O1)[C@@H]1CCc2cc(F)ccc2O1 (some centres undefined) | 0.966 (inactive) | 0.954 | 6580 | 6810 | 1.33 (inactive) | 0.256 |
| CCCC(=O)O[C@@]1(C(=O)COC(C)=O)CC[C@H]2[C@@H]3CC(F)C4=CC(=O)C=C[C@]4(C)[C@]3(F)C(O)C[C@@]21C (some centres undefined) | 0.767 (inactive) | 1.77 | 5160 | 6730 | -0.0529 (inactive) | -0.145 |
| COc1cc2c(cc1O)CC[C@@H]1[C@H]2CC[C@]2(C)C(O)CC[C@@H]12 (some centres undefined) | 1.05 (inactive) | 0.703 | 1820 | 1740 | 1.32 (inactive) | 0.434 |
| COc1ccc(C2CC(=O)c3c(O)cc(O)cc3O2)cc1O (centres undefined) | 0.926 (inactive) | 0.807 | 9010 | 9730 | -0.233 (inactive) | 0.0902 |
| CC(C)(C)[N+]([O-])=Cc1ccc(S(=O)(=O)O)cc1S(=O)(=O)O | 0.908 (inactive) | 1.03 | 9880 | 10900 | -0.368 (inactive) | 0.732 |
| Cc1cccc(C)c1OCC(=O)NC(Cc1ccccc1)C(O)CC(Cc1ccccc1)NC(=O)C(C(C)C)N1CCCNC1=O (centres undefined) | 1 (inactive) | 0.797 | 6290 | 6270 | -0.513 (inactive) | 0.0231 |
| CCC(C)(C)C(=O)OC1CC(C)C=C2C=CC(C)C(CC[C@@H]3CC(O)CC(=O)O3)[C@H]21 (some centres undefined) | 1.33 (inactive) | 0.766 | 2960 | 2220 | 1.26 (inactive) | -1.5 |
| C=C(C)C1CC[C@]2(C(=O)O)CC[C@]3(C)[C@H](CC[C@@H]4[C@@]5(C)CCC(O)C(C)(C)[C@@H]5CC[C@]43C)[C@@H]12 (some centres undefined) | 0.87 (inactive) | 0.918 | 6780 | 7790 | -0.0804 (inactive) | -0.141 |
| CC(C)(C)NS(=O)(=O)c1cncc(-c2cc(F)c3nc(N)nn3c2)c1 | 0.874 (inactive) | 1.55 | 8160 | 9340 | -0.353 (inactive) | -0.161 |
